PubChem BioAssay AID1159580 (chemical genetic matrix, 2015)
Values joined by “and” are separate entries in the source; they are usually repeats but may differ in a detail not shown here. Equal values may be shown once. The campaign covered roughly 5,500 compounds. About 2,000 (36%) were called active. Inconclusive results (about 18%) are left out. Cut-off read from the data, not from the text of the source: active = normalized growth mostly below about 0.91 (no sharp cut-off); inconclusive = no clear call, values can overlap the other calls; inactive = mostly above about 0.92. This is one part of the list.

Experiment: chemical genetic growth profiling, strain panel (AID 1159580);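 note: tested at 20 µM; growth read once vehicle control cultures reached saturation at 30 °C; 1 = growth at the plate median or of vehicle wells; lower values mean less growth of the strain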
Details: S. cerevisiae deletion strains, growth OD

Measured: normalized growth

O=c1cc(-c2ccc(O)cc2)oc2cc(O[C@@H]3O[C@H](CO)[C@@H](O)[C@H](O)[C@H]3O)cc(O)c12
inactive: locus YAL021C, strain ccr4, stronger effect = lower value 0.975 | locus YAL026C, strain drs2, stronger effect = lower value 1.02 | locus YAL030W, strain snc1, stronger effect = lower value 1.01 | locus YBL061C, strain skt5, stronger effect = lower value 1.01 | locus YBR009C, strain hhf1, stronger effect = lower value 0.995 | locus YBR021W, strain FUR4, stronger effect = lower value 0.953 | locus YBR023C, strain chs3, stronger effect = lower value 0.995 | locus YBR171W, strain sec66, stronger effect = lower value 1.02 | locus YBR229C, strain ROT2, stronger effect = lower value 0.983 | locus YBR231C, strain swc5, stronger effect = lower value 1.04 | locus YBR279W, strain paf1, stronger effect = lower value 1 | locus YCL011C, strain gbp2, stronger effect = lower value 0.992 | locus YCL016C, strain dcc1, stronger effect = lower value 0.983 | locus YCL029C, strain bik1, stronger effect = lower value 0.973 | locus YCL069W, strain vba3, stronger effect = lower value 1 | locus YCR088W, strain abp1, stronger effect = lower value 1 | locus YDL005C, strain med2, stronger effect = lower value 1.03 | locus YDL035C, strain GPR1, stronger effect = lower value 0.999 | locus YDL040C, strain nat1, stronger effect = lower value 0.998 | locus YDL074C, strain BRE1, stronger effect = lower value 0.974 | locus YDL101C, strain DUN1, stronger effect = lower value 0.986 | locus YDL185W, strain tfp1, stronger effect = lower value 0.968 | locus YDL192W, strain arf1, stronger effect = lower value 0.976 | locus YDR001C, strain nth1, stronger effect = lower value 1.01 | locus YDR069C, strain doa4, stronger effect = lower value 1.01 | locus YDR101C, strain arx1, stronger effect = lower value 0.981 | locus YDR137W, strain rgp1, stronger effect = lower value 1.01 | locus YDR150W, strain NUM1, stronger effect = lower value 0.988 | locus YDR159W, strain sac3, stronger effect = lower value 1.06 | locus YDR162C, strain NBP2, stronger effect = lower value 1.02 | locus YDR195W, strain ref2 1.01 | locus YDR297W, strain sur2, stronger effect = lower value 1.02 | locus YDR318W, strain mcm21, stronger effect = lower value 0.986 | locus YDR334W, strain swr1, stronger effect = lower value 1.01 | locus YDR335W, strain msn5, stronger effect = lower value 1 | locus YDR388W, stronger effect = lower value 0.973 | locus YDR392W, strain spt3, stronger effect = lower value 0.935 | locus YDR502C, strain sam2, stronger effect = lower value 0.982 | locus YEL003W, strain gim4, stronger effect = lower value 1.02 | locus YEL037C, strain rad23, stronger effect = lower value 1.01 | locus YEL061C, strain CIN8 (second series), stronger effect = lower value 1 | locus YEL061C, strain CIN8, stronger effect = lower value 0.99 | locus YER015W, strain faa2, stronger effect = lower value 0.993 | locus YER016W, strain bim1, stronger effect = lower value 1.01 | locus YER110C, stronger effect = lower value 0.995 | locus YER111C, strain swi4, stronger effect = lower value 1.01 | locus YER155C, strain BEM2 (second series), stronger effect = lower value 1.05 | locus YER155C, strain BEM2, stronger effect = lower value 0.98 | locus YER167W, strain BCK2, stronger effect = lower value 0.967 | locus YFR010W, strain ubp6, stronger effect = lower value 1.02 | locus YGL078C, strain dbp3, stronger effect = lower value 0.984 | locus YGL086W, strain mad1, stronger effect = lower value 0.978 | locus YGL167C, strain pmr1, stronger effect = lower value 1 | locus YGL173C, strain kem1, stronger effect = lower value 1.03 | locus YGL227W, strain vid30, stronger effect = lower value 1.01 | locus YGL240W, strain doc1, stronger effect = lower value 1.02 | locus YGL248W, strain PDE1, stronger effect = lower value 1 | locus YGL253W, strain hxk2, stronger effect = lower value 1.01 | locus YGR078C, strain PAC10, stronger effect = lower value 0.999 | locus YGR135W, strain pre9, stronger effect = lower value 0.973 | locus YGR252W, strain gcn5, stronger effect = lower value 0.974 | locus YHR013C, strain ard1, stronger effect = lower value 0.994 | locus YHR027C, strain rpn1, stronger effect = lower value 1.01 | locus YHR030C, strain SLT2, stronger effect = lower value 0.986 and 1.05 | locus YHR079C, strain IRE1 (second series), stronger effect = lower value 0.971 | locus YHR079C, strain IRE1, stronger effect = lower value 1.03 | locus YHR094C, strain hxt1, stronger effect = lower value 0.972 | locus YHR129C, strain ARP1, stronger effect = lower value 0.988 | locus YHR142W, strain chs7, stronger effect = lower value 1 | locus YHR200W, strain rpn10, stronger effect = lower value 0.957 | locus YIL066C, strain RNR3, stronger effect = lower value 0.979 | locus YIL073C, strain SPO22, stronger effect = lower value 0.969 | locus YIL125W, strain kgd1, stronger effect = lower value 0.974 | locus YIR030C, strain dcg1, stronger effect = lower value 0.987 | locus YJL092W, strain hpr5, stronger effect = lower value 1 | locus YJL095W, strain BCK1 (second series), stronger effect = lower value 1.02 | locus YJL095W, strain BCK1, stronger effect = lower value 1.02 | locus YJL115W, strain asf1, stronger effect = lower value 1.01 | locus YJL129C, strain trk1, stronger effect = lower value 1 | locus YJL134W, strain LCB3, stronger effect = lower value 0.983 | locus YJL154C, strain vps35, stronger effect = lower value 1.01 | locus YJL164C, strain tpk1, stronger effect = lower value 0.979 | locus YJL166W, strain qcr8, stronger effect = lower value 1.01 | locus YJL168C, strain set2, stronger effect = lower value 0.995 | locus YJL187C, strain SWE1 (second series), stronger effect = lower value 0.998 | locus YJR043C, strain POL32, stronger effect = lower value 0.995 | locus YJR066W, strain TOR1, stronger effect = lower value 0.998
